# Results published in PubChem BioAssay (EPA / NIEHS).
# Inconclusive results are not listed. Calls of active or inactive are those of the source. Rule for the calls, unless noted: active = hit-call score of the fitted dose curve at least 0.9, where 1 is the maximum; inconclusive = response in the unintended direction; inactive = score below 0.9.
# Columns and labels:
# [1] = target: human CYP2C9, CYP2C9 (gene 1559) (UniProt P11712); assay: NVS_ADME_hCYP2C9: NovaScreen (NVS) CYP450-related Enzyme Activity (ADME) Assay for human CYP2C9 (AID 2283108)
# Sequence of human CYP2C9, CYP2C9 (gene 1559) (P11712 whole entry, looked up): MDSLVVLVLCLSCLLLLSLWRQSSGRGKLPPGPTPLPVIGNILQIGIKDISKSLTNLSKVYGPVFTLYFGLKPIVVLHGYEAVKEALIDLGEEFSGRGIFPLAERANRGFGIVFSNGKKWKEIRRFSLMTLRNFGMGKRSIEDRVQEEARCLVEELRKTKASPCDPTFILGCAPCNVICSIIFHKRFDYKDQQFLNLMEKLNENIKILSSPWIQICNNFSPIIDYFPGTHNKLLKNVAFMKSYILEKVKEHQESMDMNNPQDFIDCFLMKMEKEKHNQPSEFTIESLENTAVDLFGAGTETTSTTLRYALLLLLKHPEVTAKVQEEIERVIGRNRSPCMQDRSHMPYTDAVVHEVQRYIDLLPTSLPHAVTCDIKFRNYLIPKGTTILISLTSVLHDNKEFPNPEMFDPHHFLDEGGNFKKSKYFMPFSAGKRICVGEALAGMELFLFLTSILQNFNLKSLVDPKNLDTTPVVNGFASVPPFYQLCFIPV
# Summary of the method: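 Fluorescence readout of CYP2C9 activity (SF9-expressed human enzyme) at 0.75 h. The primary screen used 10 uM in duplicate, with concentration-response follow-up for actives; acetonitrile was the negative control.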
# [2] = target: Cytochrome P450 2C19 (Homo sapiens) (UniProt P33261); assay: NVS_ADME_hCYP2C19: NovaScreen (NVS) CYP450-related Enzyme Activity (ADME) Assay for human CYP2C19 (AID 2283113);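 for AC50: potency for inhibition seen as loss of fluorescent signal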
# Summary of the method: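 Chemicals first screened in duplicate at 10 uM against recombinant human enzyme produced in insect cells; confirmed actives then run as concentration series. Fluorogenic substrate turnover read by fluorescence after 1 h, normalised to acetonitrile.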
# [3] = target: Cytochrome P450 3A4 (Homo sapiens) (UniProt P08684); assay: NVS_ADME_hCYP3A4: NovaScreen (NVS) CYP450-related Enzyme Activity (ADME) Assay for human CYP3A4 (AID 2283110)
# Sequence of Cytochrome P450 3A4 (Homo sapiens) (P08684 whole entry, looked up): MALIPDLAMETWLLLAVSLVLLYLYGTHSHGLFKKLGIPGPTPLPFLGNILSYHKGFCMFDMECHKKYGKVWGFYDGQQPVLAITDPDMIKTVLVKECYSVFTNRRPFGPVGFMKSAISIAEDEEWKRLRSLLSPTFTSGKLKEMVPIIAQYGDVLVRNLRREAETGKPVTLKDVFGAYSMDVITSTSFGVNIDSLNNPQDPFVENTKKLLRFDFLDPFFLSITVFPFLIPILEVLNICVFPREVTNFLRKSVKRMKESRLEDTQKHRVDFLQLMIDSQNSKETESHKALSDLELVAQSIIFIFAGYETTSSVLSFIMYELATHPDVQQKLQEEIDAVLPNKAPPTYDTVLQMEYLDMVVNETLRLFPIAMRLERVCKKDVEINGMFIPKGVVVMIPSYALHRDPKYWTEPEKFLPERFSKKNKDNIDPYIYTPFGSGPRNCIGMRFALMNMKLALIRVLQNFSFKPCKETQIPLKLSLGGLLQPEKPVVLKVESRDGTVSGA
# Summary of the method: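 Compounds were first screened in duplicate at 10 uM against recombinant CYP3A4 produced in insect cells, then actives were run in concentration series. Enzyme activity was measured by fluorescence after 0.33 hour, with acetonitrile as baseline.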
# [4] = target: human CYP4F12, CYP4F12 (gene 66002) (UniProt Q9HCS2); assay: NVS_ADME_hCYP4F12: NovaScreen (NVS) CYP450-related Enzyme Activity (ADME) Assay for human CYP4F12 (AID 2283111)
# Sequence of human CYP4F12, CYP4F12 (gene 66002) (Q9HCS2 whole entry, looked up): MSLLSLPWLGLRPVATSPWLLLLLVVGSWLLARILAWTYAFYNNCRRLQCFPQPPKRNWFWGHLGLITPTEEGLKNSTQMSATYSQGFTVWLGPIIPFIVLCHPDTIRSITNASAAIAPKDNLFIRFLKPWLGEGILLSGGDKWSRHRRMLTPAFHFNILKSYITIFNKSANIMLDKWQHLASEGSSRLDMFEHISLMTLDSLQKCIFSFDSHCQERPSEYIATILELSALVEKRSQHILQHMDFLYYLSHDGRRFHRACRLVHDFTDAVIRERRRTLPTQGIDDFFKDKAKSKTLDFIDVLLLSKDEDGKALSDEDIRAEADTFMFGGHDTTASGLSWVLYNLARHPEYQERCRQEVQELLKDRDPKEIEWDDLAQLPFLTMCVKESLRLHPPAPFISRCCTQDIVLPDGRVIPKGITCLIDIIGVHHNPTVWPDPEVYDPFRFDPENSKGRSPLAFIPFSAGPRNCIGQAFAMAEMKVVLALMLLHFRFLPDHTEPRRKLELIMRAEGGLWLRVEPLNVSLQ
# Experimental: (§1) NVS_ADME_hCYP4F12 is a biochemical, single-readout assay that uses extracted gene-proteins in a cell-free assay. Measurements were taken 0.5 hour after chemical dosing in a 384-well plate.NVS_ADME_hCYP4F12 is one of one assay component(s) measured or calculated from the NVS_ADME_hCYP4F12 assay. It is designed to make measurements of enzyme activity, a form of enzyme reporter, as detected with fluorescence intensity signals by Fluorescence technology.Data from the assay component NVS_ADME_hCYP4F12 was analyzed into 1 assay endpoint. This assay endpoint, NVS_ADME_hCYP4F12, was analyzed in the positive analysis fitting direction relative to Acetonitrile as the negative control and baseline of activity. Using a type of enzyme reporter, loss-of-signal activity can be used to understand changes in the enzymatic activity as they relate to the gene CYP4F12. Furthermore, this assay endpoint can be referred to as a primary readout, because this assay has produced multiple assay endpoints where this one serves a enzymatic activity function. To generalize the intended target to other relatable targets, this assay endpoint is annotated to the cyp intended target family, where the subfamily is xenobiotic metabolism.
# Binding assays used specific radioligands (tritiated, iodinated) with non-radioactive competitive displacement ligands in agonist or antagonist protocols (as indicated) and various reference compounds and inhibitors to titrate specific binding to receptors and transporters. Most enzyme assays (CYPs, kinases, phosphatases, proteases, HDACs) used recombinant protein and specific substrates (fluorescence mostly, some colorimetric and radioactive) and inhibitors, followed by a biochemical separation of substrate and product. All assays for the biochemical HTS were initially run in duplicate at a single concentration (10 uM for CYP450 assays and 25 uM for all others). […] Each assay was run with positive and negative controls, and concurrent controls on every plate. […]
# [5] = target: human CYP2B6, CYP2B6 (gene 1555) (UniProt P20813); assay: NVS_ADME_hCYP2B6: NovaScreen (NVS) CYP450-related Enzyme Activity (ADME) Assay for human CYP2B6 (AID 2283101)
# Sequence of human CYP2B6, CYP2B6 (gene 1555) (P20813 whole entry, looked up): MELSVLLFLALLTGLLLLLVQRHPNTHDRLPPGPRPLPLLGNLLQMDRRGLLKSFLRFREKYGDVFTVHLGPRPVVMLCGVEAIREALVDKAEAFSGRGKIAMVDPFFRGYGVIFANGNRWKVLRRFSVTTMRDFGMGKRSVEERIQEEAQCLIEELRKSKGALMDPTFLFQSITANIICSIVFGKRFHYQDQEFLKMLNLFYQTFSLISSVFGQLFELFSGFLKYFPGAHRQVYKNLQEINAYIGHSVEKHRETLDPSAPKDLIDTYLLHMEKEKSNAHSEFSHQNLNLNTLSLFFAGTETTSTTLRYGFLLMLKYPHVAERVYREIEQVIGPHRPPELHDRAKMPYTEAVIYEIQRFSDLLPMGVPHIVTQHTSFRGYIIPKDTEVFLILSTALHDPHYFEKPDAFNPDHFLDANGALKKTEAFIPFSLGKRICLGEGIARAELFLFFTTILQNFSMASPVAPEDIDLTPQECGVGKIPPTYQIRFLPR
# Experimental: as §1, with “NVS_ADME_hCYP2B6” for “NVS_ADME_hCYP4F12”, “1” for “0.5”, “96-well plate.NVS_ADME_hCYP2B6” for “384-well plate.NVS_ADME_hCYP4F12”, “NVS_ADME_hCYP2B6,” for “NVS_ADME_hCYP4F12,”, “CYP2B6.” for “CYP4F12.”
# Binding assays used specific radioligands (tritiated, iodinated) with non-radioactive competitive displacement ligands in agonist or antagonist protocols (as indicated) and various reference compounds and inhibitors to titrate specific binding to receptors and transporters. Most enzyme assays (CYPs, kinases, phosphatases, proteases, HDACs) used recombinant protein and specific substrates (fluorescence mostly, some colorimetric and radioactive) and inhibitors, followed by a biochemical separation of substrate and product. All assays for the biochemical HTS were initially run in duplicate at a single concentration (10 uM for CYP450 assays and 25 uM for all others). […] Each assay was run with positive and negative controls, and concurrent controls on every plate. The follow-up (secondary) screen tested active chemical-pairs in concentration series, as well as a few additional assays not tested in the primary screen, some selected negative inactives, and several cases re-run in the concentration series for confirmatory purposes.
# [6] = target: human CYP2D6, CYP2D6 (gene 1565) (UniProt P10635); assay: NVS_ADME_hCYP2D6: NovaScreen (NVS) CYP450-related Enzyme Activity (ADME) Assay for human CYP2D6 (AID 2283107)
# Sequence of human CYP2D6, CYP2D6 (gene 1565) (P10635 whole entry, looked up): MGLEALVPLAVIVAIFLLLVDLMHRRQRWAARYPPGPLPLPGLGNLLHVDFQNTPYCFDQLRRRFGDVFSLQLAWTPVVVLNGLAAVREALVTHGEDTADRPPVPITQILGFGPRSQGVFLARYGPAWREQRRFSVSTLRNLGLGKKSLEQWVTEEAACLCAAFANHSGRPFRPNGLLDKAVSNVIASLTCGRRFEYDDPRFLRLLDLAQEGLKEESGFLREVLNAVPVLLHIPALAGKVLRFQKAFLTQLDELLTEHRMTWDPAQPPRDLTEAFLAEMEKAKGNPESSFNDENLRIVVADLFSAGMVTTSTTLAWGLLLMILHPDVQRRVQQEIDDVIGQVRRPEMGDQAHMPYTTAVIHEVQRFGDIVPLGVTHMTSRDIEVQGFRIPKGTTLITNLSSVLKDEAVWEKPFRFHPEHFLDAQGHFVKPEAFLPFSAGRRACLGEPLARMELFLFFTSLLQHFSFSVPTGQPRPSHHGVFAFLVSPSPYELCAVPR
# Summary of the method: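 Compounds were first tested in duplicate at 10 uM against recombinant enzyme produced in insect cells, with substrate turnover measured by fluorescence after 1 hour. Decreased signal, referenced to acetonitrile vehicle, was taken as reduced enzyme activity. Active chemicals went on to concentration-response testing.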
# [7] = target: human CYP1A2, CYP1A2 (gene 1544) (UniProt P05177); assay: NVS_ADME_hCYP1A2: NovaScreen (NVS) CYP450-related Enzyme Activity (ADME) Assay for human CYP1A2 (AID 2283102);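 note: potency for inhibition since loss of fluorescence marks reduced CYP1A2 activity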
# Sequence of human CYP1A2, CYP1A2 (gene 1544) (P05177 whole entry, looked up): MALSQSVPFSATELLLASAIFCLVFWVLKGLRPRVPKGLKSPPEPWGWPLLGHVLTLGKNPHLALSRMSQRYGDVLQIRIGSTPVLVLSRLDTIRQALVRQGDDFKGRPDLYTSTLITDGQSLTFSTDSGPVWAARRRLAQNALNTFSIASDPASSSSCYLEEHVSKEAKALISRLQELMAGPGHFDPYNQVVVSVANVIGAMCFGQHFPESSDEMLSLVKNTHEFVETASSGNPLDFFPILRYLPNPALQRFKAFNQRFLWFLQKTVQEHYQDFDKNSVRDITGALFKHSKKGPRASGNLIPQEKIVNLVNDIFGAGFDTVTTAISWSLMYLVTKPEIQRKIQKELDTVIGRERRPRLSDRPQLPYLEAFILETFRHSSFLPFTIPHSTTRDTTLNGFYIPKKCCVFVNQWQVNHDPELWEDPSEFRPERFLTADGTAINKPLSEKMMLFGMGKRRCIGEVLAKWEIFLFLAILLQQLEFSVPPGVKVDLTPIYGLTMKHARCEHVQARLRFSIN
# Summary of the method: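 Compounds were tested at 10 uM in duplicate against recombinant CYP1A2 produced in insect cells. Enzyme activity was measured by fluorescence 0.5 h after dosing, with loss of signal versus acetonitrile control. Active compounds were re-tested in concentration series.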
# [8] = target: rat CYP2A1, Cyp2a1 (gene 24894) (UniProt P11711); assay: NVS_ADME_rCYP2A1: NovaScreen (NVS) CYP450-related Enzyme Activity (ADME) Assay for rat CYP2A1 (AID 2283114; active = hit-call score of the fitted dose curve at least 0.9, where 1 is the maximum; inactive = score below 0.9)
# Sequence of rat CYP2A1, Cyp2a1 (gene 24894) (P11711 whole entry, looked up): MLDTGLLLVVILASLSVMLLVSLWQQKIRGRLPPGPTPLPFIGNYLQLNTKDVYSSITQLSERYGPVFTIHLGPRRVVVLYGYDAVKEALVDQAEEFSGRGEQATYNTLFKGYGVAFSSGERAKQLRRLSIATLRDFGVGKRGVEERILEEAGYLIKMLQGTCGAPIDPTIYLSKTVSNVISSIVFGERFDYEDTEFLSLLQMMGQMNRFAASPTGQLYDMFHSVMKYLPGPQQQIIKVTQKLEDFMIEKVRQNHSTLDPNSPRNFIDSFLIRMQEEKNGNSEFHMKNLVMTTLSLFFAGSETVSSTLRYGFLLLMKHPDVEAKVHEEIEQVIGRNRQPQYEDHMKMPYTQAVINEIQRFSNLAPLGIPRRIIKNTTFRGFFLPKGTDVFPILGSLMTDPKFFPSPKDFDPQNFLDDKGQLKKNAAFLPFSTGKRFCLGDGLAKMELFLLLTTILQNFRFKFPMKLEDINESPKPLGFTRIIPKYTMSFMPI
# Summary of the method: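 Recombinant rat CYP2A1, cell-free, fluorogenic substrate turnover read by fluorescence intensity 0.75 h after dosing. Primary screen at 10 uM in duplicate; actives rerun as concentration-response up to 20 uM; loss of signal versus acetonitrile control.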
# [9] = target: rat CYP1A2, Cyp1a2 (gene 24297) (UniProt P04799); assay: NVS_ADME_rCYP1A2: NovaScreen (NVS) CYP450-related Enzyme Activity (ADME) Assay for rat CYP1A2 (AID 2283115)
# Sequence of rat CYP1A2, Cyp1a2 (gene 24297) (P04799 whole entry, looked up): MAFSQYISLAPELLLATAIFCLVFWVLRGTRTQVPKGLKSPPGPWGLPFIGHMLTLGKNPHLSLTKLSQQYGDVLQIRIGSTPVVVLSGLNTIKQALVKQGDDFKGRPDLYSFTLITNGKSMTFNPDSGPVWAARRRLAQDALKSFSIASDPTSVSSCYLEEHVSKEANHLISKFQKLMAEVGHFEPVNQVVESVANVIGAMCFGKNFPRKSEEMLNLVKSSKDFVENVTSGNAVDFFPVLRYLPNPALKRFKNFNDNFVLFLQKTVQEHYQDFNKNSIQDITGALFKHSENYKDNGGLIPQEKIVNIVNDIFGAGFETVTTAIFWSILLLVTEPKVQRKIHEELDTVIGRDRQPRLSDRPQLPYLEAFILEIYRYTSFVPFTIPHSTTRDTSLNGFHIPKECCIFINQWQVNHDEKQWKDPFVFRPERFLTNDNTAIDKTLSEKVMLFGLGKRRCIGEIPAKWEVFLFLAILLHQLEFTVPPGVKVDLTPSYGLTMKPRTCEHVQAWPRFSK
# Summary of the method: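 Cell-free recombinant rat enzyme with fluorogenic substrate, read by fluorescence intensity 1 hour after dosing. Loss of signal versus acetonitrile negative control; primary screen at 10 uM in duplicate, actives followed in concentration series.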
# [10] = target: human CYP2J2, CYP2J2 (gene 1573) (UniProt P51589); assay: NVS_ADME_hCYP2J2: NovaScreen (NVS) CYP450-related Enzyme Activity (ADME) Assay for human CYP2J2 (AID 2283106)
# Sequence of human CYP2J2, CYP2J2 (gene 1573) (P51589 whole entry, looked up): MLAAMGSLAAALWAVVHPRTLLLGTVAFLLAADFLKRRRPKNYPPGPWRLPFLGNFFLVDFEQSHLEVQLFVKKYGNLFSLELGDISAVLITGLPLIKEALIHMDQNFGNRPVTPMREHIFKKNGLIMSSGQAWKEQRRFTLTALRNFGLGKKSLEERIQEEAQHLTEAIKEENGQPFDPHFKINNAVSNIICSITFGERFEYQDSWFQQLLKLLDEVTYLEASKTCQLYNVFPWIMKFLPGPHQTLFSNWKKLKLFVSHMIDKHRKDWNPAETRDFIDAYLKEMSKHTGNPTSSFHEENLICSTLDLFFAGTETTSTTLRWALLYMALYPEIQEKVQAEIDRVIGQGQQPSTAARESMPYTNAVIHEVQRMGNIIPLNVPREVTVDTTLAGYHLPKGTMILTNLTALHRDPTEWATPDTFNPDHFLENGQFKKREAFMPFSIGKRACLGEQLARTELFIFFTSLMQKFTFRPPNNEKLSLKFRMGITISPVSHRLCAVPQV
# Summary of the method: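 Cell-free assay of recombinant CYP2J2 with a fluorogenic substrate, read 1 h after dosing; loss of signal versus acetonitrile. Primary screen at 10 uM in duplicate, then concentration-response up to 20 uM for chemicals passing threshold (e.g., 30% inhibition).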
structure (smiles),measurement,setting,value
CCOP(=S)(OCC)SCn1nnc2ccccc2c1=O,AC50,[1],1.43 µM (active)
same,AC50,[2],3.57 µM (active)
O=S1(=O)OCC2C(CO1)C1(Cl)C(Cl)=C(Cl)C2(Cl)C1(Cl)Cl (stereo not drawn),AC50,[2],2.43 µM (active)
CCOC(=O)c1ccccc1C(=O)OCC,outcome,[3],inactive
O=P1(N(CCCl)CCCl)NCCCO1 (stereo not drawn),outcome,[4],inactive
CSC(C)(C)C=NO,outcome,[5],inactive
same,outcome,[1],inactive
same,outcome,[3],inactive
same,outcome,[2],inactive
O=[N+]([O-])c1ccccc1,outcome,[4],inactive
CCCCOCCOP(=O)(OCCOCCCC)OCCOCCCC,outcome,[2],inactive
Cc1ccc2c(c1N)C(=O)c1ccccc1C2=O,AC50,[6],5 µM (active)
same,AC50,[1],0.0118 µM (active)
same,outcome,[3],inactive
same,AC50,[2],3.02 µM (active)
CO/N=C(/C(=O)OC)c1ccccc1COc1ccccc1C,AC50,[7],9.98 µM (active)
same,AC50,[1],6.5 µM (active)
same,AC50,[2],2.85 µM (active)
same,AC50,[8],4.24 µM (active)
ClC1=C(Cl)C2(Cl)C3C(Cl)C(Cl)CC3C1(Cl)C2(Cl)Cl (stereo not drawn),AC50,[5],5.2 µM (active)
same,AC50,[2],6.11 µM (active)
C=CC(=O)OCC(CC)(COC(=O)C=C)COC(=O)C=C,AC50,[2],2.4 µM (active)
CC(C)Nc1ccc(Nc2ccccc2)cc1,outcome,[6],inactive
same,AC50,[1],2.66 µM (active)
same,AC50,[2],3.42 µM (active)
CC(Cc1ccc(OCC(=O)O)cc1)NCC(O)c1csc(C(F)(F)F)n1 (stereo not drawn),outcome,[2],inactive
c1ccc2c(c1)sc1ccccc12,outcome,[9],inactive
O=P(OCC(Br)CBr)(OCC(Br)CBr)OCC(Br)CBr (stereo not drawn),AC50,[2],4.35 µM (active)
same,outcome,[9],inactive
CC1(C)CN=C(NN=C(/C=C/c2ccc(C(F)(F)F)cc2)/C=C/c2ccc(C(F)(F)F)cc2)NC1,AC50,[7],12.9 µM (active)
same,AC50,[10],5.19 µM (active)
same,outcome,[3],inactive
CCC(C)(C)c1ccc(O)cc1,AC50,[5],10 µM (active)
Nc1ccc2ccccc2c1,AC50,[5],1.45 µM (active)
same,AC50,[7],7.68 µM (active)
same,AC50,[2],2.58 µM (active)
CCC1(c2ccccc2)C(=O)N=C(O)NC1=O (stereo not drawn),outcome,[4],inactive
CCOP(=S)(Oc1ccc([N+](=O)[O-])cc1)c1ccccc1 (stereo not drawn),AC50,[5],4.41 µM (active)
same,AC50,[7],5.08 µM (active)
same,AC50,[1],5.15 µM (active)
same,AC50,[3],3.84 µM (active)
same,AC50,[2],0.198 µM (active)
Cc1ccc([N+](=O)[O-])cc1C,AC50,[2],2.77 µM (active)
O=P(Oc1ccccc1)(Oc1ccccc1)Oc1ccccc1,AC50,[7],5.67 µM (active)
same,AC50,[2],0.872 µM (active)
CCNc1nc(Cl)nc(NC(C)(C)C)n1,AC50,[2],6.82 µM (active)
CCCCCCCc1ccc(O)cc1,outcome,[2],inactive
CCCCN(CCCC)SN(C)C(=O)Oc1cccc2c1OC(C)(C)C2,AC50,[1],16.8 µM (active)
same,outcome,[2],inactive
CCOP(=S)(OCC)SCSCC,AC50,[2],9.32 µM (active)
c1ccc2c(c1)Nc1ccccc1S2,AC50,[7],1.45 µM (active)
same,AC50,[1],6.5 µM (active)
same,AC50,[2],6.45 µM (active)
